This passage reports NF-kB reporter, IRF reporter and viability score results from the supplement of paper PMC10646978.

What all share (details): modulator concentration 10 µM
Experiment [1] relates to RAW-Dual (murine macrophage reporter line). Kind of experiment: NF-kB reporter (SEAP) activity fold change vs agonist alone; higher = enhanced NF-kB activity. An outline of the steps:
(§1)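 Compound reached 10 μM final in each well by pin transfer, onto RAW-Dual murine macrophage reporter cells seeded at 50 000 per well in 384-well plates. After 1 hour at 37 °C, the cells were stimulated overnight with a PRR agonist. SEAP in the supernatant was read with QUANTI-Blue at 620 nm absorbance for NF-κB, and Lucia luciferase was read with QUANTI-Luc luminescence for IRF. Each signal was turned into fold change against the mean agonist-only control on the same plate, and two replicate plates were averaged with propagated errors.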

Experiment [2] shares this test system. The experiment in a line: IRF reporter (Lucia luciferase) activity fold change vs agonist alone; higher = enhanced IRF activity. The procedure, abridged:
as §1

For experiment [3] the test system is unchanged. Kind of experiment: viability score (confluency relative to resting cells, overnight) (fraction); higher = more viable, active = viable (0.7 or more). The procedure, abridged: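 RAW-Dual macrophages in 384-well plates were treated overnight with compound at 10 μM final. IncuCyte imaging recorded confluency, and IncuCyte software built two confluency masks across every imaged well. The viability score expresses confluency relative to resting cells and was judged against a cutoff, which a compound met only if both masks exceeded 70% of resting cells.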

Where [4] appears, read: agonist: CpG ODN 1826 0.5 ug/mL.

± gives the standard deviation.

With `O=C(NC1CCCCC1)N(Cc1cnc2ccccn12)c1ccccc1`, the figures for the NF-kB reporter in experiment [1] (setting [4]), in experiment [1] (agonist: LPS 0.1 ug/mL) and in experiment [1] (agonist: MPLA […]) were 1.01 ± 0.1, 1.14 ± 0.088 and 1.15 ± 0.059, respectively. For the same molecule, the values for the IRF reporter in experiment [2] (agonist: 3'3'-cGAMP 10 ug/mL), in experiment [2] (agonist: LPS 0.1 ug/mL) and in experiment [2] (agonist: MPLA […]) were 0.997 ± 0.044, 1.06 ± 0.053 and 1.05 ± 0.16, respectively. Further, in experiment [3], the viability score is 0.995 (active).

Consider `CCOC(=O)C(=NNc1ccccc1[N+](=O)[O-])C(=O)CSc1ccc(C)cc1`, for which the NF-kB reporter was 0.697 ± 0.046 in experiment [1] (setting [4]), 0.789 ± 0.049 in experiment [1] (agonist: LPS 0.1 ug/mL) and 0.919 ± 0.056 in experiment [1] (agonist: MPLA […]). For the same molecule, the IRF reporter in experiment [2] (agonist: 3'3'-cGAMP 10 ug/mL) was 0.154 ± 0.0098; in experiment [2] (agonist: LPS 0.1 ug/mL), 1.14 ± 0.083; in experiment [2] (agonist: MPLA […]) it was 1.14 ± 0.12. For the same molecule, in experiment [3], the viability score was 1 (active).

As to `CC(Oc1ccccc1)C(=O)NCc1cc(-c2ccncc2)n(C2CCCC2)n1` (stereo unspecified), the NF-kB reporter in experiment [1] (setting [4]) turned out to be 1.35 ± 0.1; in experiment [1] (agonist: LPS 0.1 ug/mL) it was 1.24 ± 0.11; in experiment [1] (agonist: MPLA […]) it was 1.13 ± 0.12. The IRF reporter was 1.02 ± 0.067 in experiment [2] (agonist: 3'3'-cGAMP 10 ug/mL), 1.02 ± 0.064 in experiment [2] (agonist: LPS 0.1 ug/mL) and 1.12 ± 0.086 in experiment [2] (agonist: MPLA […]). In addition, the viability score in experiment [3] was 1 (active).

With `CCN(CC)c1ccc(C=Nc2c(C)cc(C)cc2C)cc1`, the NF-kB reporter in experiment [1] (setting [4]) came to 0.97 ± 0.08; in experiment [1] (agonist: LPS 0.1 ug/mL), 1.03 ± 0.086; in experiment [1] (agonist: MPLA […]), 0.959 ± 0.054. Further, the IRF reporter in experiment [2] (agonist: 3'3'-cGAMP 10 ug/mL) amounted to 0.894 ± 0.046; in experiment [2] (agonist: LPS 0.1 ug/mL), 0.968 ± 0.063; in experiment [2] (agonist: MPLA […]) it was 0.94 ± 0.065. In addition, the viability score in experiment [3] is 1 (active).

Consider `CCCn1c(C(O)(c2ccccc2)c2ccccc2)nc2ccccc21`, for which the NF-kB reporter in experiment [1] (setting [4]) was 0.514 ± 0.034; in experiment [1] (agonist: LPS 0.1 ug/mL) it was 1.07 ± 0.082; in experiment [1] (agonist: MPLA […]), 0.736 ± 0.05. In addition, the IRF reporter is 1.3 ± 0.08 in experiment [2] (agonist: 3'3'-cGAMP 10 ug/mL), 1.1 ± 0.086 in experiment [2] (agonist: LPS 0.1 ug/mL) and 1.04 ± 0.19 in experiment [2] (agonist: MPLA […]). Further, in experiment [3], the viability score was 0.888 (active).

For the molecule `O=c1c(O)c(-c2ccc(O)cc2O)oc2cc(O)cc(O)c12`, the results for the NF-kB reporter in experiment [1] (setting [4]), in experiment [1] (agonist: LPS 0.1 ug/mL) and in experiment [1] (agonist: MPLA […]) were 1.03 ± 0.28, 1.1 ± 0.066 and 1.01 ± 0.085, respectively. The IRF reporter in experiment [2] (agonist: 3'3'-cGAMP 10 ug/mL) is 0.739 ± 0.027; in experiment [2] (agonist: LPS 0.1 ug/mL), 1.11 ± 0.21; in experiment [2] (agonist: MPLA […]), 1.14 ± 0.14. For the same molecule, the viability score in experiment [3] is 1 (active).

On to `COC12C(COC(N)=O)C3=C(C(=O)C(C)=C(N)C3=O)N1CC1NC12` (stereo unspecified), for which the NF-kB reporter in experiment [1] (setting [4]) stood at 1.35 ± 0.12; in experiment [1] (agonist: LPS 0.1 ug/mL), 0.967 ± 0.083; in experiment [1] (agonist: MPLA […]), 1.18 ± 0.13. Further, the IRF reporter in experiment [2] (agonist: 3'3'-cGAMP 10 ug/mL) turned out to be 1.09 ± 0.075; in experiment [2] (agonist: LPS 0.1 ug/mL), 1.32 ± 0.18; in experiment [2] (agonist: MPLA […]) it was 1.41 ± 0.28. In experiment [3], the viability score was 0.969 (active).

`Cc1cc(CNC(=O)CCc2ccc(S(C)(=O)=O)cc2)c(C)o1`: the NF-kB reporter came out at 1.24 ± 0.44 in experiment [1] (setting [4]), 1.03 ± 0.084 in experiment [1] (agonist: LPS 0.1 ug/mL) and 1.04 ± 0.066 in experiment [1] (agonist: MPLA […]). Also, the IRF reporter was determined as 0.928 ± 0.046 in experiment [2] (agonist: 3'3'-cGAMP 10 ug/mL), 0.97 ± 0.18 in experiment [2] (agonist: LPS 0.1 ug/mL) and 1 ± 0.11 in experiment [2] (agonist: MPLA […]). Moreover, the viability score in experiment [3] is 0.999 (active).

Regarding `O=C(CCCCC(=O)NN=Cc1cccc(O)c1)NN=Cc1cccc(O)c1`, the NF-kB reporter came out at 1.05 ± 0.093 in experiment [1] (setting [4]), 1.08 ± 0.081 in experiment [1] (agonist: LPS 0.1 ug/mL) and 0.935 ± 0.12 in experiment [1] (agonist: MPLA […]). Moreover, the results for the IRF reporter in experiment [2] (agonist: 3'3'-cGAMP 10 ug/mL), in experiment [2] (agonist: LPS 0.1 ug/mL) and in experiment [2] (agonist: MPLA […]) were 0.955 ± 0.032, 1.41 ± 0.15 and 1.16 ± 0.17, respectively. In addition, the viability score in experiment [3] was 1 (active).

Turning to `CC12CC3CC(C1)CC(CC(=O)O)(C3)C2`, the NF-kB reporter in experiment [1] (setting [4]) was 1.02 ± 0.18; in experiment [1] (agonist: LPS 0.1 ug/mL) it was 1.04 ± 0.12; in experiment [1] (agonist: MPLA […]), 0.994 ± 0.17. The figures for the IRF reporter in experiment [2] (agonist: 3'3'-cGAMP 10 ug/mL), in experiment [2] (agonist: LPS 0.1 ug/mL) and in experiment [2] (agonist: MPLA […]) were 0.907 ± 0.029, 1.09 ± 0.11 and 1.3 ± 0.3, respectively. In addition, the viability score in experiment [3] was 0.526 (inactive).

As to `CN(C)CCOC1=Cc2ccccc2Sc2ccc(Cl)cc21` [Prestw-1368], the results for the NF-kB reporter in experiment [1] (setting [4]), in experiment [1] (agonist: LPS 0.1 ug/mL) and in experiment [1] (agonist: MPLA […]) were 0.965 ± 0.077, 0.97 ± 0.094 and 1.11 ± 0.039, respectively. The IRF reporter was determined as 0.772 ± 0.031 in experiment [2] (agonist: 3'3'-cGAMP 10 ug/mL), 0.895 ± 0.061 in experiment [2] (agonist: LPS 0.1 ug/mL) and 0.761 ± 0.099 in experiment [2] (agonist: MPLA […]). Also, the viability score in experiment [3] is 0.994 (active).

As to `CCN1C(C)=C(C(=O)OC)C(c2ccc([N+](=O)[O-])cc2)C(C(=O)OC)=C1C`, the NF-kB reporter in experiment [1] (setting [4]) was found to be 1.17 ± 0.11; in experiment [1] (agonist: LPS 0.1 ug/mL) it was 0.868 ± 0.079; in experiment [1] (agonist: MPLA […]) it was 0.991 ± 0.049. In addition, the IRF reporter worked out at 0.981 ± 0.037 in experiment [2] (agonist: 3'3'-cGAMP 10 ug/mL), 0.954 ± 0.044 in experiment [2] (agonist: LPS 0.1 ug/mL) and 0.961 ± 0.1 in experiment [2] (agonist: MPLA […]). Moreover, the viability score in experiment [3] is 0.994 (active).

For the molecule `CCN1CCCC1CNC(=O)c1cc(S(N)(=O)=O)ccc1OC` (stereo unspecified), the NF-kB reporter in experiment [1] (setting [4]) came to 1.01 ± 0.11; in experiment [1] (agonist: LPS 0.1 ug/mL) it was 1.06 ± 0.07; in experiment [1] (agonist: MPLA […]) it was 0.992 ± 0.052. The IRF reporter in experiment [2] (agonist: 3'3'-cGAMP 10 ug/mL) stood at 1.02 ± 0.11; in experiment [2] (agonist: LPS 0.1 ug/mL) it was 0.982 ± 0.11; in experiment [2] (agonist: MPLA […]), 0.865 ± 0.068. The viability score in experiment [3] is 1 (active).
